About 83,000 compounds went through this panel and 20% of them were active in at least one assay; those are over-represented in the sample as a whole.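 Step 1: grow cells in 96-well plates. Step 2: add test compound at a single concentration. Step 3: incubate 48 h. Step 4: record percent growth.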 Values without a mark were called inactive. Activity calls are given as the source filed them. How the source made its calls: active means growth percent below 10; inactive means the rest.

In the test the test system is MDA-MB-468 breast. Kind of test: NCI-60 one-dose screen, 48 h (100 = growth as untreated, 0 = no growth, -100 = all killed). As to conditions: 10 µM unless noted.
With `COc1cc2nc(-c3ccc(Cl)cc3)cc(OCCCNCC3CCCO3)c2cc1OC` (stereo not given), the growth is 46.2%.

Regarding `Cc1ccc2c(c1)=C/C(=C\c1cc(-c3ccccc3)oc1O)C(=O)N=2`, the growth was 109%.

On to `CN1CCN(CC(=O)N(C)c2ccc(N=C(c3ccccc3)c3c(O)[nH]c4ccc(C#N)cc34)cc2)CC1`, for which the growth is 93.8%.

As to `COc1ccc(NC(=O)COCCOCCNC[C@@H]2C(=O)O[C@H]3[C@H]2CC/C(COC(=O)OC/C2=C/CC[C@@]4(C)O[C@H]4[C@H]4OC(=O)[C@@H](CN(C)C)[C@@H]4CC2)=C\CC[C@@]2(C)O[C@@H]32)c(O)c1C(N)=O`, the growth was -19.5% (active).

Consider `O=C(NC1CCCCC1)c1ccc(Cl)cc1`, for which the growth was 104%.

In the case of `COc1cc2ncnc(Nc3ccc(F)c(Cl)c3)c2cc1NC(=O)/C=C/CN1CCCCC1`, the growth is -82.2% (active).

Regarding `O=C1OCC2=C1C(c1cccc(C(F)(F)F)c1)c1cc3c(cc1N2CCO)CCC3` (stereo not given), the growth is -1.26% (active).

Take `COc1cc2nc(-c3ccc(C(F)(F)F)cc3)cc(OCCCN3CCOCC3)c2cc1OC`: the growth is 49.4%.

For `COc1ccc2nc(-c3ccc(OC)c(OC)c3)cc(-c3nnc(SCC(=O)Nc4ccc(C(C)=O)cc4)o3)c2c1`, the growth was 103%.

With `COc1ccc(/C=C2\COc3ccc(O)cc3C2=O)c(OC)c1OC`, the growth was 48.8%.

Take `COc1cc(O)c2c(=O)c3c(CC=C(C)C)cc(OC)c(O)c3oc2c1`: the growth was 64.6%.

Turning to `O=S(=O)(Nc1ccc(-n2cnc3cc(-c4ccc(O)cc4)ccc32)cc1)c1ccccc1`, the growth is 100%.

`CCOC(=O)CCCC(=O)OCC`: the growth was 116%.

Regarding `Nc1c(C(=O)Nc2ccccc2)sc2nc3c(cc12)CN(Cc1ccccc1)CC3`, the growth is 76.2%.

As to `CCCCCCC/C(=N\N=C(N)N)c1ccc(O)cc1`, the growth was -79.7% (active).

As to `O=C(Nc1cccc(-n2cc(-c3ccncc3)c(-c3ccc(Cl)c(O)c3)n2)c1)c1ccc(N2CCOCC2)c(C(F)(F)F)c1`, the growth was 66%.

`C/C(=N\Nc1ccc([N+](=O)[O-])cn1)c1ccc(N)cc1`: the growth is 99.7%.

With `COc1ccc(-c2nn(C(=O)c3cc(OC)c(OC)c(OC)c3)c3cc(N)ccc23)cc1`, the growth is -1.08% (active).

Regarding `Cc1ccc2nc(-c3ccc(OCC(=O)N=Nc4c(O)[nH]c5ccccc45)cc3)[nH]c2c1`, the growth is 60.6%.

With `Cc1cc2cc3cc(C)c(N)cc3[n+](C)c2cc1N`, the growth is -28.8% (active).

Regarding `O=Nc1ccc(NO)c2ccccc12`, the growth was 73.7%.

On to `COc1ccc(-c2cc(-c3cc(OC)ccc3O)[nH]c(=O)c2C#N)cc1`, for which the growth is 59.5%.

As to `COCCn1cc(-c2nc(-c3cc4cccnc4n3C)cs2)c2ccccc21`, the growth is -16.1% (active).

`Cc1ccc(C(=O)N/N=C/c2cccc([N+](=O)[O-])c2)cn1`: the growth was 89.5%.

In the case of `Cn1c2ccccc2c2c3c(c4c5ccccc5[nH]c4c21)C(=O)N(N)C3=O`, the growth was -37.5% (active).

As for `CCCCCN1C=C/C(=C\C(=O)N(C)c2ccccc2Br)c2ccccc21`, the growth is 71.2%.

Consider `CC(SC(C)C(=O)N/N=C/c1cccc(Cl)c1)C(=O)N/N=C\c1cccc(Cl)c1` (stereo not given), for which the growth is 97.4%.

On to `O=C1Nc2ccccc2/C1=C/c1cccn1C(=O)c1ccc(Cl)s1`, for which the growth is -16.5% (active).

With `Cc1ccc(-n2c(-c3ccccc3)c(-c3ccccc3)c3c(SCC(=O)n4[nH]c(N)cc4=O)ncnc32)cc1`, the growth was 91.8%.

Take `N#Cc1c(NC(=O)c2cccc(Br)c2)sc2c1CCCC2`: the growth was 59.3%.

As to `O=C(N/N=C/C[C@@H]1[C@@H](/C=C/[C@@H](O)COc2cccc(Cl)c2)[C@H](O)C[C@@H]1O)c1ccncc1`, the growth is 97.9%.

For `CC1=CC(=O)N(c2cccc3c(N4C(=O)C=C(C)C4=O)cccc23)C1=O`, the growth was 23.6%.

With `COC(=O)CNC(=O)[C@H](Cc1ccccc1)NCc1ccncc1`, the growth is 97.4%.

Consider `Cc1nc2cc(Nc3nc(N4CCCCC4)nc(N4CCOCC4)n3)ccc2n1Cc1ccccc1`, for which the growth was 70.1%.

As to `C=C(C)[C@@H]1CC[C@]2(COP(=O)(OCC)OCC)CC[C@]3(C)[C@H](CC[C@@H]4[C@@]5(C)CC[C@H](OP(=O)(OCC)OCC)C(C)(C)[C@@H]5CC[C@]43C)[C@@H]12`, the growth was 22.1%.

As to `COc1cc(N)c2ncccc2c1Cl`, the growth was 103%.

With `COC(=O)C1CN(S(=O)(=O)/N=C2\NC(=O)NC2=C(Cl)Cl)C1`, the growth is 72.5%.

Take `COC(=O)C1=C(C)NC(C)=C(C(=O)OC)C(N2C(=O)CCC2=O)C1` (stereo not given): the growth is 63.4%.

With `O=c1nc(-c2ccccc2)c2cc(-c3ccc(N4CCCC4)nc3)ccc2[nH]1`, the growth was 48.4%.

Turning to `CCOC(=O)/C(=C/c1ccc(OC)cc1)N(CC)CC`, the growth is 106%.
